From PubChem BioAssay AID588689 (Southern Research Specialized Biocontainment Screening …, 2011)
In all, about 340,000 compounds went through this assay and about 1,000 (0.29%) were called active. Rule as the data show it: inconclusive = inhibition above about 29% without an active follow-up result; inactive = below that. A selection follows. Potency and affinity values are given separately.

Target: Genome polyprotein (Dengue virus type 2 (strain 16681-PDK53)) (UniProt P29991)
Assay: flavivirus cap methylation enzyme inhibition – biochemical, confirmation dose response, primary screen (AID 588689)
Details: Dengue-2 NS5 methyltransferase capping enzyme assay, at 25 µM, stronger effect = higher value
[1] = measured here: pilot screen replicate inhibition

Structure (SMILES) | inhibition | inhibition [1]
CCc1ccc(C(=O)C(C)OC(=O)c2nc3nc(C)cc(C)n3n2)cc1 (stereo unspecified) | -7.33% (inactive) | 
O=C1NN(c2ccccc2)C(=O)C1=Cc1ccccc1 | 25.9% (inactive) | 
COc1cc(/C=C2/C(=O)NN(c3ccc(F)cc3)C2=O)cc(Cl)c1O | -28% (inactive) | 
C#CCOc1ccc(/C=C2/C(=O)NN(c3ccc(F)cc3)C2=O)cc1OC | 14.3% (inactive) | 
O=C1NN(c2ccccc2)C(=O)/C1=C\c1ccccc1 | 8.92% (inactive) | 
COc1ccc2oc(C(=O)OCC(=O)N(C)C3CCS(=O)(=O)C3)c(C)c2c1 (stereo unspecified) | -8.65% (inactive) | 
O=C(CNC(=O)c1ccc(F)cc1)N/N=C/c1cn[nH]c1-c1ccccc1 | -12.6% (inactive) | 
CN(CC(=O)Nc1ccc(F)cc1)C(=O)CSc1nncs1 | -2.59% (inactive) | 
CCCCC(=O)Nc1nnc(-c2ccco2)o1 | 1.48% (inactive) | 
CCNS(=O)(=O)c1ccc(NC(=O)Nc2ccc3c(c2)OCO3)cc1 | -8.45% (inactive) | 
Cc1c(F)cccc1NS(=O)(=O)c1ccc2c(c1)c(C)cc(=O)n2C | -4.58% (inactive) | 
O=C1C(Cl)=C(NCCCN2CCOCC2)C(=O)c2ccccc21 | 17% (inactive) | 
NC(=O)C1CCN(C2=C(NS(=O)(=O)c3ccccc3)C(=O)c3ccccc3C2=O)CC1 | 0.77% (inactive) | 
O=C1C(Cl)=C(N2CCN(c3ccccc3[N+](=O)[O-])CC2)C(=O)c2ccccc21 | 3.21% (inactive) | 
NC(=O)C1CCN(C2=C(NS(=O)(=O)c3ccc(Cl)cc3)C(=O)c3ccccc3C2=O)CC1 | 7.95% (inactive) | 
O=C1C(Cl)=C(NCCN2CCOCC2)C(=O)c2ccccc21 | 4.52% (inactive) | 
CN1CCN(C2=C(NS(=O)(=O)c3ccccc3)C(=O)c3ccccc3C2=O)CC1 | 7.03% (inactive) | 
Cc1ccc(C=NNc2ccc([N+](=O)[O-])cn2)cc1 | -5.44% (inactive) | 
O=S(=O)(c1cc(Cl)ccc1Cl)N1CC2CCCN2c2ccc(C(F)(F)F)cc21 (stereo unspecified) | -10.5% (inactive) | 
Cc1ccc2cc(CCNC(=O)c3cccc([N+](=O)[O-])c3)c(=O)[nH]c2c1C | 2.58% (inactive) | 
CCCn1c(=O)c2ccccc2n2c(SCC(=O)c3ccc(CC)cc3)nnc12 | -1.12% (inactive) | 
Cc1cc(CN2CCCC(CNC(=O)c3ccc(F)cc3)C2)cc(C)c1O (stereo unspecified) | -7.66% (inactive) | 
Cc1cc(N2C(=O)C(O)=C(C(=O)c3cc4ccccc4o3)C2c2cccc(Br)c2)no1 (stereo unspecified) | 5.32% (inactive) | 
CCCOc1ccc(/C(O)=C2\C(=O)C(=O)N(c3ccccn3)C2c2ccccc2F)cc1C (stereo unspecified) | 22.2% (inactive) | 

Structure (SMILES) | inhibition | inhibition [1]
CCCOc1ccc(C2C(C(=O)c3cc4ccccc4o3)=C(O)C(=O)N2c2cc(C)on2)cc1OC (stereo unspecified) | -3.55% (inactive) | 
C=CCOc1cccc(C2C(C(=O)c3ccc(C)o3)=C(O)C(=O)N2Cc2ccncc2)c1 (stereo unspecified) | -1.6% (inactive) | 
C=CCOc1cccc(C2C(C(=O)c3ccc(C)o3)=C(O)C(=O)N2CCN(C)C)c1 (stereo unspecified) | -3.18% (inactive) | 
COc1ccc(C2C(C(C)=O)=C(O)C(=O)N2c2ccccn2)cc1 (stereo unspecified) | 0.65% (inactive) | 
COc1cccc(C2C(C(=O)c3cc4ccccc4o3)=C(O)C(=O)N2c2cc(C)on2)c1 (stereo unspecified) | 11.6% (inactive) | 
CCCOc1ccc(C2C(C(=O)c3cc4ccccc4o3)=C(O)C(=O)N2c2cc(C)on2)cc1 (stereo unspecified) | 27.6% (inactive) | 
COc1cc(C2CC(=O)Oc3cc(O)ccc32)cc(OC)c1OC (stereo unspecified) | 1.65% (inactive) | 3.63%
C=CCN1CCN(C(c2cc(OC)ccc2OC)c2nnnn2CC2CCCO2)CC1 (stereo unspecified) | 1.37% (inactive) | 
COc1ccc(-c2ccc(=O)n(Cc3ccccc3)n2)cc1 | -0.78% (inactive) | 
C=CCn1c(CC(C)(C)C)nc2ccccc21 | -5.1% (inactive) | 
Cc1ccc(S(=O)(=O)N2CCCN(C(=O)c3ccc(-n4nccc4C)cc3)CC2)cc1 | -5.13% (inactive) | 
CCOC(=O)C1CCCN(C(=O)/C(=C/c2ccco2)NC(=O)c2ccccc2)C1 (stereo unspecified) | -14.3% (inactive) | 
CC[n+]1c(/C=C(\C)OC)sc2ccccc21 | 2.92% (inactive) | 
O=C(COC(=O)/C=C/c1ccccc1Cl)NC(=O)NC1CCCC1 | -7.24% (inactive) | 
COCCNC(=O)CN1C(=O)CSc2ccc(S(=O)(=O)N3CCOCC3)cc21 | 0.89% (inactive) | 
COc1ccc(C(=O)N2CCN(c3ccc(NC(=O)c4ccco4)cc3)CC2)cc1 | 0% (inactive) | 
COc1cc(O)c2c(c1)OC(C)(C)CC2=O | -2.94% (inactive) | 
CC1(C)CC(=O)c2c(O)cc(O)cc2O1 | -4.17% (inactive) | 
N#CCCN(C(=O)COC(=O)CNS(=O)(=O)c1ccc2ccccc2c1)c1ccccc1 | 1.1% (inactive) | 
N#CCc1ccc(NC(=O)Cn2c(=O)oc3ccccc32)cc1 | -3.26% (inactive) | -4.87%
COc1ccc(S(=O)(=O)N2CCCC2)c(Cl)c1Cl | -8.19% (inactive) | 
CCC(C)(C)C1CCc2c(sc(NC(=O)c3ccoc3C)c2C(N)=O)C1 (stereo unspecified) | -3.22% (inactive) | 
CCC1CCc2c(sc(NC(=O)C3CC=CCC3C(=O)O)c2C#N)C1 (stereo unspecified) | 27.5% (inactive) | 
COc1ccc(-c2cc(C(=O)Nc3sc4c(c3C#N)CCCC4)c3ccccc3n2)cc1OC | -4.06% (inactive) | 

Structure (SMILES) | inhibition | inhibition [1]
CC1CCc2c(sc(NC(=O)c3ccccc3C(=O)O)c2C#N)C1 (stereo unspecified) | -0.74% (inactive) | 
N#Cc1c(NC(=O)C2CC=CCC2C(=O)O)sc2c1CCCCCC2 (stereo unspecified) | 5.78% (inactive) | 
COc1ccc(OC)c(-c2cc(C(=O)Nc3sc4c(c3C#N)CCC(C)C4)c3ccccc3n2)c1 (stereo unspecified) | -5.61% (inactive) | 
CCOc1ccc(-c2cccc(NC(=O)COc3ccc(Cl)cc3)c2)nn1 | -5.43% (inactive) | 
COc1ccc(/C=C/C(=O)c2cc(Br)ccc2O)cc1OC | 0.78% (inactive) | 
Cc1cccc(-n2nnnc2SCC(=O)Nc2cccc(S(N)(=O)=O)c2)c1 | 0% (inactive) | 
Cc1ccc(NC(=S)NCC2CCCO2)cc1 (stereo unspecified) | -18% (inactive) | 
C[C@H](CO)N1C[C@H](C)[C@@H](CN(C)Cc2ccc(C(=O)O)cc2)Oc2c(NS(=O)(=O)c3cccs3)cccc2C1=O | 2.31% (inactive) | -3.33%
CC1(C)CC(=O)C(C#N)=C(NCCCO)C1 | -3.49% (inactive) | 
CC(C)=NNC1=NC(C)(C)Cc2ccccc21 | 3.83% (inactive) | 
O=C1NC(=S)NC(=O)C1=Cc1ccccc1C(=O)O | 1.94% (inactive) | 
O=C1NC(=S)NC1=Cc1ccc(Cl)cc1Cl | -0.78% (inactive) | 
O=C1NC(=O)/C(=C/c2ccccc2Cl)N1 | -5.96% (inactive) | 
C=CCOC(=O)C(=O)/C=C/c1csc2ccccc12 | 23.7% (inactive) | 
O=Cc1c(Cl)cccc1Cl | 0% (inactive) | 
O=C1Nc2ccccc2/C1=C/c1ccccc1Cl | -2.65% (inactive) | 
C/C=C/C=C\C(=O)Nc1cccc(C2=NOC3(C2)C[C@H](C(N)=O)N(C(=O)/C=C/C)C3)c1 (stereo partly specified) | -9.17% (inactive) | 
CCOC(=O)c1c(S(=O)(=O)N(C)C2CCCCC2)c(C)n(C)c1C | -7.99% (inactive) | 
CC(C)(CNC(=O)c1cc(Cl)c(O)c(Cl)c1)N1CCCCC1 | 3.57% (inactive) | 
CCC1=NN2C(=N)/C(=C/c3ccc(OS(=O)(=O)c4ccccc4)c(OC)c3)C(=O)N=C2S1 | 4.04% (inactive) | 
N=C1/C(=C\c2ccc(OC(=O)c3ccccc3Cl)cc2)C(=O)N=C2SC(N3CCOCC3)=NN12 | 34.8% (inactive) | 
N=C1/C(=C\c2ccc(OC(=O)c3ccc(F)cc3)cc2)C(=O)N=C2SC(N3CCCC3)=NN12 | -2.77% (inactive) | 
Cc1ccc(C(=O)Oc2ccc(/C=C3\C(=N)N4N=C(N5CCOCC5)SC4=NC3=O)cc2)cc1 | 9.04% (inactive) | 
CCC1=NN2C(=N)/C(=C\c3ccc(OCCOc4ccc(NC(C)=O)cc4)c(OC)c3)C(=O)N=C2S1 | 4.57% (inactive) | 

Structure (SMILES) | inhibition | inhibition [1]
N=C1/C(=C\c2ccc(OC(=O)c3ccccc3)cc2)C(=O)N=C2SC(N3CCOCC3)=NN12 | 3.46% (inactive) | 
COCCN(CCOC)S(=O)(=O)c1ccc(C(=O)NCCCN2CCOCC2)cc1 | -2.15% (inactive) | 
O=C(c1ccco1)N1CCN(C(=S)Nc2ccccc2Cl)CC1 | 1.93% (inactive) | 
Cc1cc2n(n1)C(c1ccsc1)Nc1ccccc1-2 (stereo unspecified) | -9.35% (inactive) | 
C/C(=C\COc1cc(=O)[nH]c2ccccc12)CCC(O)C(C)(C)O (stereo unspecified) | -11.2% (inactive) | 
Cc1nc2ccccc2n1CC(=O)NC(C)C1CC2CCC1C2 (stereo unspecified) | -6.66% (inactive) | 
C=CCn1c(SCc2ccc(F)cc2)nc2c1c(=O)[nH]c(=O)n2C | -3.48% (inactive) | 
Cc1nn(CC(=O)Nc2cccnc2)c(C)c1[N+](=O)[O-] | -9.49% (inactive) | 
C/C(=N/NC(=O)Cc1ccccc1)c1ccc(C)s1 | 5.19% (inactive) | 
O=C1ON=C(c2ccccc2)/C1=C/c1ccc(O)c(O)c1 | 28.7% (inactive) | 
O=C1ON=C(c2ccccc2)/C1=C/c1ccccc1 | 27% (inactive) | 8.25%
Cc1ccc(C2=NOC(=O)/C2=C\c2ccccc2)cc1 | 27.9% (inactive) | 
O=C1ON=C(c2ccccc2)/C1=C/c1ccc(O)cc1 | 42% (inactive) | 20.8%
O=c1[nH]c2cc(Cl)cc(Cl)c2[nH]c1=O | -3.92% (inactive) | 
CSc1nc(N(C)C)nc(N(C#N)CCOC(C)=O)n1 | 0.74% (inactive) | 
COc1ccc(NS(=O)(=O)c2cc(NC(=O)[C@@H](NC(=O)c3ccccc3)C(C)C)ccc2C)cc1 | -3.89% (inactive) | 
CC(=O)Nc1c(C(=O)O)[nH]c2ccccc12 | -4.8% (inactive) | 
COc1cc(CC(=O)O)ccc1OCc1ccccc1 | -5.48% (inactive) | 
Cc1[nH]c2ccccc2c1SCC(=O)O | -8.76% (inactive) | 
O=C(O)c1[nH]c2ccccc2c1-c1ccccc1 | -4.76% (inactive) | 
C=CCOc1ccc(C(c2c(C)n(C)n(-c3ccccc3)c2=O)c2c(C)n(C)n(-c3ccccc3)c2=O)cc1 | -3.27% (inactive) | 
COc1cc(C(NC(C)=O)NC(C)=O)ccc1OCc1ccccc1 | -12.5% (inactive) | 
COc1ccc(CN=Cc2c(C(=O)O)[nH]c3ccccc23)cc1 | -3.12% (inactive) | 
O=C(O)CCc1c(C(=O)O)[nH]c2ccccc12 | -0.56% (inactive) | 
